S1P4 antagonist – S1P4 receptor antagonists, primary screen, cell-based; Sphingosine 1-phosphate receptor 4 (Homo sapiens), O95977; S1P4-expressing cells, antagonist mode, reporter read-out; inhibition, % at 4.98 µM; hit rate 0.26% among 220,000; in the data active = inhibition above about 29%;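 also: 0% = wells stimulated with agonist and 100% = vehicle wells without agonist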
INS promoter inh – inhibitors of insulin promoter-driven GFP, primary screen, imaging, TRM-6 cells (human fetal islet line), eGFP reporter, cell count; reporter expression induced with tamoxifen; inhibition, % at 2 µM; hit rate 0.9% among 130,000;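 active = inhibition above the mean plus 3 SD, with well images judged a real hit on visual review, cut at about 60% in these data, passing the limit was not always enough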
Hsp70 activator – Hsp70 transcriptional activators, primary screen, cell-based, HeLa, Hsp70 promoter luciferase, luminescence, 10 µM; hit rate 0.04% among 200,000; AID 1203, 2008; HeLa Hsp70 promoter luciferase reporter; scaled: vehicle 0, proteasome-inhibitor control 100%; activation, % at 10 µM;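 active = activation above the mean across all tested compounds plus 3 SD, cutoff set per campaign, cut at about 5.5% in these data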;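 also: 100% = MG132 at 30 µM as the positive control and 0% = DMSO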
S1P4 ag – S1P4 receptor agonists, primary screen, cell-based; hit rate 0.35% among 220,000; Sphingosine 1-phosphate receptor 4 (Homo sapiens), O95977; S1P4-expressing cell line, agonist reporter assay; activation, % at 4.98 µM; in the data active = activation above about 11%;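 also: 0% = DMSO vehicle and 100% = reference agonist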
S1P3 antagonist – S1P3 receptor antagonists, primary screen, cell-based; Sphingosine 1-phosphate receptor 3 (Homo sapiens), Q99500; CHO S1P3 NFAT-BLA reporter, FRET fluorescence, antagonist mode; inhibition, % at 4.98 µM; hit rate 0.27% among 170,000; AID 485, 2006;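 active = inhibition above the plate cutoff, the mean inhibition of test wells on that plate plus 3 SD, cut at about 28% in these data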;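 also: cells challenged with S1P at its EC80 of 0.8 µM; blue over green emission ratio from cleaved BLA substrate after 4 h stimulation; 0% = S1P-stimulated wells and 100% = unstimulated DMSO-only wells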
Target sequence (Q99500 whole entry, looked up): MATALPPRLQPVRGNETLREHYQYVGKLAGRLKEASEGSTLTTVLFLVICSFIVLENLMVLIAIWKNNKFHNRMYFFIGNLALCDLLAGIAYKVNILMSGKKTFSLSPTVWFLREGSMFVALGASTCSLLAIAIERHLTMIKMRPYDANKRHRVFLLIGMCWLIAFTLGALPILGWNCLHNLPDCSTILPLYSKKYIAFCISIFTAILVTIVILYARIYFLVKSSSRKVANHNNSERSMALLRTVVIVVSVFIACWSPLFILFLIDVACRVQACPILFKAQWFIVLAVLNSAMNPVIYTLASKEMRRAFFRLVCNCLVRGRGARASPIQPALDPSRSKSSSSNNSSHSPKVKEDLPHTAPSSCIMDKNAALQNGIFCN
Ins promoter up – insulin promoter activators in MIN6 cells, imaging, high-content screening, mouse beta cells. MIN6 insulin promoter-GFP reporter; stronger effect = higher value. z-score at 5 µM. hit rate 0.3% among 190,000;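 active = z-score above 3 at 5 µM with at least 500 cells counted in the well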
Starred values were filed as active, the others as inactive; / = no result shown. A selection: hits, their analogues and other compounds. The true share with any hit is near 1.5%.

SMILES | S1P4 antagonist | INS promoter inh | Hsp70 activator | S1P4 ag | S1P3 antagonist | Ins promoter up
O=C(O)c1cn(-c2ccccc2)c(=O)c2ccccc12 | 2 | 70* | 0 | 0 | / | /
Cc1cc(Br)ccc1SCC(=O)OCC(=O)NCc1ccco1 | -12 | / | / | 2 | -6 | -0.03
CC1CN(Cc2nc3c(c(=O)n(C)c(=O)n3C)n2Cc2ccc(Cl)cc2)CC(C)O1 (stereo not given) | / | / | / | / | -14 | /
CCc1nc2ccccc2nc1N1CCN(S(=O)(=O)c2ccccc2)CC1 | -8 | / | / | -1 | -5 | 0.23
O=C(Nc1ccc(C2=NCCN2)cc1)c1ccc(C(=O)Nc2ccc(C3=NCCN3)cc2)c([N+](=O)[O-])c1 | 0 | / | / | -1 | -8 | -1.7
COc1ccc(-c2nc(-c3ccccc3OC)no2)cc1OC | 24 | / | 0 | 1 | 54* | 0.28
CC(C)c1ccccc1NC(=O)CC1(CC(=O)O)CCCC1 | 11 | / | / | 1 | 2 | 0.04
CCN(CC)C(=S)Nc1ccc([N+](=O)[O-])cc1 | -16 | -26 | 0 | 1 | -9 | -0.01
CC(C)NC(=O)N1CCN(c2ccncc2S(=O)(=O)N2CCOCC2)CC1 | -6 | -18 | 0 | 0 | / | 5.8*
CC1CC(C)CN(C(=O)c2cccc3c2-c2ccccc2C3=O)C1 (stereo not given) | -2 | / | / | -1 | 8 | 4*
O=C(c1ccccc1Cl)N1CCc2ccccc2C1 | -21 | -71 | 0 | 1 | -8 | 0.1
O=C(C1CCC1)N1CCc2cc(S(=O)(=O)NCc3ccco3)ccc21 | 2 | 82* | 0 | 0 | 20 | -1.8
COc1ccc(C2NC(c3ccc(OC)cc3OC)C(C)C(=O)C2C)c(OC)c1 (stereo not given) | -11 | / | 0 | 0 | 13 | -0.62
COc1ccccc1NC(=O)C1=C(C)NC(SCC(=O)c2ccc(C)cc2)=C(C#N)C1c1ccco1 (stereo not given) | 5 | 16 | 0 | 2 | / | 3.3*
COc1ccc(NC(=S)NCCN2CCOCC2)cc1 | 4 | / | 0 | -2 | -13 | -0.32
CCCCSc1nnc(-c2c[nH]c3ccccc23)n1C | 3 | / | 0 | 1 | 101* | -0.96
O=C(O)c1cc(-c2cccs2)nc2cc3c(cc12)OCCO3 | -9 | 86* | 0 | 0 | -7 | /
CCN1C/C(=C/c2cccc([N+](=O)[O-])c2)C(=O)/C(=C/c2cccc([N+](=O)[O-])c2)C1 | -15 | 100* | 0 | 1 | 6 | 0.13
CNC(=O)NC(=O)CSc1nnc(C(F)(F)F)n1C | -13 | 14 | 0 | 0 | / | -0.53
CC(C)Nc1nc(NC(C)C)nc(N(C)N)n1 | 16 | 43 | 0 | -2 | / | /
CN(C)c1ccnc(Oc2ccccc2)c1C#N | -3 | 14 | 0 | -1 | / | 0.46
O=C(c1ccncc1)c1ccc(N2CCN(C3CC(=O)N(Cc4cccs4)C3=O)CC2)cc1 (stereo not given) | -9 | / | 0 | 1 | -2 | -0.46
CCCC(=O)NC(=S)Nc1ccc(Cl)cn1 | -3 | 83* | 0 | 1 | / | 1.1
CCCCC(=O)O[C@]1(C(=O)CO)CC[C@H]2[C@@H]3CCC4=CC(=O)CC[C@]4(C)[C@H]3[C@@H](O)C[C@@]21C | -18 | -68 | 0 | -1 | -4 | /
CCOC(=O)c1c(NC(=O)c2nn(CC)cc2Br)c(C#N)cn1-c1ccccc1 | -16 | 33 | 0 | 2 | 59* | -3.6
SMILES | S1P4 antagonist | INS promoter inh | Hsp70 activator | S1P4 ag | S1P3 antagonist | Ins promoter up
CCc1ccc(NC(=O)C2CCCN2S(=O)(=O)c2ccc3c(c2)n(C)c(=O)c(=O)n3C)cc1 (stereo not given) | 9 | / | / | 1 | 8 | 0.37
CC1CN(c2nc(-c3ccccc3)nc3ccccc23)CC(C)O1 (stereo not given) | -3 | 92* | 0 | -1 | -19 | 0.69
CC(NC(=O)c1ccccc1)c1ccc(Br)cc1 (stereo not given) | -8 | 88* | 0 | -1 | -5 | -0.07
O=C(C1=C[C@H](C2CC2)C[C@H](OCCCCO)O1)N1CCN(Cc2ccccc2)CC1 | 1 | / | 0 | -1 | -10 | 3.7*
COc1ccc(C/C(C)=N\NC(=O)c2cn(C)c3ccccc23)cc1OC | -8 | / | / | 2 | -8 | -0.2
Cc1ccc(Nc2nc(Cl)c(C=O)s2)cc1Cl | -6 | / | 0 | 0 | -5 | /
Cn1c(Cc2nc(-c3cnccn3)no2)nnc1SCC(=O)Nc1ccccc1 | -8 | / | / | -1 | -13 | 0.01
Cc1ccc(C2CC(=O)NC(SCc3ccccc3)=C2C#N)o1 (stereo not given) | -13 | / | 0 | -1 | 0 | 3.4*

Source: PubChem (several laboratories)
